# Records with an inconclusive call do not appear. Where a call stands in place of a potency, no number is given. The source made the active and inactive calls. Unless noted, calls follow the shape of the dose curve; as a rule, active = well fitted curve in the direction sought with a large enough effect; inconclusive = small, poorly fitted or top-dose-only effect, or another doubt; inactive = no such curve, though single readings can be large; an effect the other way counts as inactive or inconclusive.
# Assays:
# [1] = qHTS for differential inhibitors of proliferation of Plasmodium falciparum line W2 (AID 1883); conditions: Potency: Plasmodium falciparum W2 proliferation inhibition; series mostly up to 28.7 µM;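 also: parasites grown with compound for 72 h before lysis and staining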
# [2] = qHTS for differential inhibitors of proliferation of Plasmodium falciparum line HB3 (AID 1886); conditions: Potency: Plasmodium falciparum HB3 proliferation inhibition; series mostly up to 28.7 µM;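 also: parasites grown with compound for 72 h before SYBR Green readout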
# [3] = biological target: Ferritin light chain (Equus caballus) (UniProt P02791); assay: qHTS Validation Assay for Identification of Novel General Anesthetics (AID 2323); conditions: horse apoferritin, anesthetic-site fluorescent probe displacement; series mostly up to 76.9 µM
# Sequence of Ferritin light chain (Equus caballus) (P02791 2-175 limits assumed): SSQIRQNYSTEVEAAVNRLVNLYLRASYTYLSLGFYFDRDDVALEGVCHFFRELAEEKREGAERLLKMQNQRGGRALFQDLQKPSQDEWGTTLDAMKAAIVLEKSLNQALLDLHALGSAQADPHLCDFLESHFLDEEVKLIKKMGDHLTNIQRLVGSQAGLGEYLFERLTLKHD
# How it was run: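 Normalized fluorescence response, scaled between free 1-AMA and 1-AMA/apoferritin complex, fitted to a four-parameter Hill equation for concentration-effect values. Binding mix: 10 uM horse-spleen apoferritin, 50% saturated 1-AMA in PBS; read 380/535 nm after 10 min.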
# [4] = biological target: ATP-dependent DNA helicase Q1 (Homo sapiens) (UniProt P46063); assay: qHTS Validation Assay for Inhibitors of RecQ-Like Dna Helicase 1 (RECQ1) (AID 2353); conditions: recombinant RECQ1 helicase DNA unwinding assay; series mostly up to 25.6 µM
# Sequence of ATP-dependent DNA helicase Q1 (Homo sapiens) (P46063 whole entry, looked up): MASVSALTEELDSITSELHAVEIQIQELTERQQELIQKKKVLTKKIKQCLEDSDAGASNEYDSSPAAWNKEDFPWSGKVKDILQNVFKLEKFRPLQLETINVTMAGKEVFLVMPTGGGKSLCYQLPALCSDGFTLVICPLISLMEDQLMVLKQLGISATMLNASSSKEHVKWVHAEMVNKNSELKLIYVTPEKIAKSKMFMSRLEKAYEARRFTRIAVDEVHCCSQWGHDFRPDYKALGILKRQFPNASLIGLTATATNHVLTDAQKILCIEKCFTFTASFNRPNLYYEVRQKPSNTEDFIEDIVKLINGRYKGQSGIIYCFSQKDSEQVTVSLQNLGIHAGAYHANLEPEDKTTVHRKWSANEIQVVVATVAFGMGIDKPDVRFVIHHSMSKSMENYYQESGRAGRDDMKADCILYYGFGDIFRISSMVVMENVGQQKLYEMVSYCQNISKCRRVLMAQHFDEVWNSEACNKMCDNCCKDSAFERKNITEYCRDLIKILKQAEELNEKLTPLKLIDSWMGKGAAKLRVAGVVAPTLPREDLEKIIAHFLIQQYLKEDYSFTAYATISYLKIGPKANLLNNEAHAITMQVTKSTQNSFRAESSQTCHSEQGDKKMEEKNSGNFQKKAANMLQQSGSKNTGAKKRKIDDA
# How it was run: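 50 nM RECQ1T1 preincubated 15 min with compound in Tris pH 8.0 buffer with MgCl2, DTT, Tween-20 and 2.5 ug/ml poly(dI-dC); started with 200 nM TAMRA/BHQ-2 forked duplex and 2 mM ATP. Unwinding read as fluorescence (525/598 nm), two reads 2 h apart.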
# [5] = Cytometric Cell-Based qHTS for Inhibitors of the mTORC1 Signaling Pathway in MEF (Tsc2-/-, p53-/-) Cells (AID 2660); conditions: mTORC1 pathway cytometry; series mostly up to 38.3 µM;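 also: percent of cells above a phospho-rpS6 to PI ratio cutoff in each well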
# How it was run: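 Immunofluorescence qHTS of rpS6 Ser235/236 phosphorylation: MEFs (Tsc2-/-, p53-/-) treated 24 h, 37 C, in DMEM + 10% FBS. Alexa-488 signal normalized to PI count, referenced to rapamycin (7.5 nM) and DMSO; PI cell number recorded for viability.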
# [6] = High Content Imaging Cell-Based qHTS for Inhibitors of the mTORC1 Signaling Pathway in MEF (Tsc2-/-, p53-/-) Cells (AID 2666); conditions: series mostly up to 38.3 µM;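 also: percent of cells scored positive for phospho-rpS6 Ser235/236 immunostaining by imaging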
# How it was run: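 Read-out: % positive cells per well, with thresholds from highest- and lowest-signal wells, based on phospho-rpS6 (Ser235/236) intensity normalized to Hoechst nuclear stain. Cells: Tsc2-/-, p53-/- MEFs carrying empty vector; compound 24 hrs, 37 degree Celsius.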
# [7] = biological target: RecQ-like DNA helicase BLM (Homo sapiens) (UniProt P54132); assay: qHTS Validation Assay for Inhibitors of Bloom's syndrome helicase (BLM) (AID 2364); conditions: BLM helicase DNA unwinding, fluorescence, in vitro; series mostly up to 57.1 µM
# Sequence of RecQ-like DNA helicase BLM (Homo sapiens) (P54132 whole entry, looked up): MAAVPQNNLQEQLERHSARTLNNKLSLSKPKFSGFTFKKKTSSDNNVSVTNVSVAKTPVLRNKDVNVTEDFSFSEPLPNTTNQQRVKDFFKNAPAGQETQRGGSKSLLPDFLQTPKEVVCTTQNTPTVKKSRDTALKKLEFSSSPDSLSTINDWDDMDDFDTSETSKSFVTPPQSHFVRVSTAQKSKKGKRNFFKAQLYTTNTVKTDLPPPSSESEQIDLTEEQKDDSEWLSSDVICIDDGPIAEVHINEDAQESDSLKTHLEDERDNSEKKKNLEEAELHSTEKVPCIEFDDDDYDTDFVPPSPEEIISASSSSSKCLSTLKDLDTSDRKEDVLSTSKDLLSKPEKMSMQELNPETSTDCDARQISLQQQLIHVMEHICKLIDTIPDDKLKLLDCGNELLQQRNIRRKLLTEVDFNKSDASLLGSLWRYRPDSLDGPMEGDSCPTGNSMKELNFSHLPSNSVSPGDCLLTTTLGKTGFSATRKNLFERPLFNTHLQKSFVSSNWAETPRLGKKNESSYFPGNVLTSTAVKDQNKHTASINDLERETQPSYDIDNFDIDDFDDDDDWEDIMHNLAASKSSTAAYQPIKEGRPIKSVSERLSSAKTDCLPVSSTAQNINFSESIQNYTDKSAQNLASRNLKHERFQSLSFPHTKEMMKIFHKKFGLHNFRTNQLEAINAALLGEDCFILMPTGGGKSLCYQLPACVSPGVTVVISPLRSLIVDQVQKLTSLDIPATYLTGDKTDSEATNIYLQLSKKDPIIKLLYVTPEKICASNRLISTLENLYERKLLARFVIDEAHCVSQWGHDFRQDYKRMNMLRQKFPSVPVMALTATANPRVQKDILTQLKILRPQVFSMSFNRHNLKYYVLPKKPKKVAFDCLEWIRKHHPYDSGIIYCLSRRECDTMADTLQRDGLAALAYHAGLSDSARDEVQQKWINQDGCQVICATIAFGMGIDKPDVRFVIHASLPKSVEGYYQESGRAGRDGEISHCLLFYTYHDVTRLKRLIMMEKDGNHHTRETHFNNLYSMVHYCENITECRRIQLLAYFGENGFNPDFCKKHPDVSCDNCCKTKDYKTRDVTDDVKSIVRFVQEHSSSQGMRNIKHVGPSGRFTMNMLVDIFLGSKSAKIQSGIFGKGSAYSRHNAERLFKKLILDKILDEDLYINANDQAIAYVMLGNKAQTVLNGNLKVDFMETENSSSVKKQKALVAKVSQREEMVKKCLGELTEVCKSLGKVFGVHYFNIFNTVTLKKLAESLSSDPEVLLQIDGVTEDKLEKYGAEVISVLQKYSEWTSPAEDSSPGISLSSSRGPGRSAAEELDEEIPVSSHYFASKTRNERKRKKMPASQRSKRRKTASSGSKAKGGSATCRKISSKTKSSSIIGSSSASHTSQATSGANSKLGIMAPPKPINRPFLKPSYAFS
# How it was run: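 BLM 50 nM in 25 mM Tris-HCl pH 8.0, 5 mM NaCl, 2 mM MgCl2, 1 mM DTT, 0.01% Tween-20, 2.5 ug/ml poly(dI-dC); 15 min cpd preinc, RT. Start: 200 nM forked DNA + 2 mM ATP (final). TAMRA read, 2 reads 2 h apart.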
# [8] = qHTS Assay for Modulators of Human Peripheral Myelin Protein 22 (PMP22) Expression/Activity (AID 1967; active = well fitted curve in the direction sought with a large enough effect in the signal ratio; the % refers to the signal ratio; also: potency is read from the fitted curve at half-maximal effect); conditions: Cell-based PMP22 reporter, dual-color luciferase ratio, mouse Pmp22 promoter in mouse Schwann cells; series mostly up to 115 µM
# How it was run: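 Engineered MSC80 cells, Pmp22-promoter green and EF-alpha red luciferase reporters; 24h compound treatment at 37 °C. Concentration-response fits on green, red and ratio signals, each overlap-corrected, with %Activity normalized to untreated wells.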
# [9] = qHTS Assay for Identification of Small Molecule Inducers of Hypoxia Response (AID 2120; active = well fitted curve in the direction sought with a large enough effect in the signal ratio, with a control signal flat, not every such curve was filed as active; the % refers to the signal ratio); conditions: hypoxia response reporter cells, beta-lactamase ratio readout; series mostly up to 104 µM
# How it was run: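 HRE-bla ME-180 cells in Opti-MEM with 0.5% dialyzed FBS, pre-plated 4-5 h, then compound titration for 17 h at 37 degrees Celsius. CCF4 loaded 2.5 h at room temperature; 460/530 nm ratio gave %Activity and AC50 for induction.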
smiles,measurement,setting,value
Cc1cn([C@H]2C=C[C@@H](CO)O2)c(=O)[nH]c1=O,Potency,[1],inactive
same,Potency,[2],inactive
same,Potency,[3],inactive
same,Potency,[4],inactive
same,outcome,[5],inactive
Cc1ccccc1N1C(=O)c2cc(S(N)(=O)=O)c(Cl)cc2NC1C (stereo unspecified),Potency,[2],inactive
same,Potency,[3],inactive
same,Potency,[4],inactive
same,outcome,[5],inactive
same,Potency,[6],inactive
NS(=O)(=O)c1cc2c(cc1Cl)NCNS2(=O)=O,Potency,[2],inactive
same,Potency,[4],inactive
same,Potency,[7],inactive
same,outcome,[5],inactive
COc1cc2c(c(OC)c1OC)-c1ccc(OC)c(=O)cc1[C@@H](NC(C)=O)CC2,Potency,[8],inactive
same,outcome,[9],inactive
same,Potency,[4],inactive
same,Potency,[7],inactive
same,outcome,[5],inactive
NC(CO)C(=O)NNCc1ccc(O)c(O)c1O (stereo unspecified),Potency,[2],inactive
same,Potency,[4],inactive
same,Potency,[7],inactive
same,outcome,[5],inactive
C[C@](N)(Cc1ccc(O)c(O)c1)C(=O)O,Potency,[2],inactive
same,Potency,[4],inactive
CC#C[C@]1(O)CC[C@H]2[C@@H]3CCC4=CC(=O)CCC4=C3[C@@H](c3ccc(N(C)C)cc3)C[C@@]21C,outcome,[5],inactive
Cc1cc(C(C)(C)C)cc(C)c1CC1=NCCN1,Potency,[4],inactive
same,outcome,[5],inactive
OCCN1CCN(CCCN2c3ccccc3Sc3ccc(C(F)(F)F)cc32)CC1,Potency,[4],inactive
same,Potency,[7],inactive
C[C@H]1c2cccc(O)c2C(O)=C2C(=O)[C@]3(O)C(O)=C(C(N)=O)C(=O)[C@@H](N(C)C)[C@@H]3[C@@H](O)[C@@H]21,outcome,[5],inactive
same,Potency,[6],inactive
Cc1cnc(C(=O)NCCc2ccc(S(=O)(=O)NC(=O)NC3CCCCC3)cc2)cn1,Potency,[2],inactive
same,Potency,[4],inactive
same,outcome,[5],inactive
same,Potency,[6],inactive
COc1ccccc1OCCNCC(O)COc1cccc2[nH]c3ccccc3c12 (stereo unspecified),outcome,[5],inactive
same,Potency,[6],inactive
COc1ccc2c(c1)c(CC(=O)O)c(C)n2C(=O)c1ccc(Cl)cc1,Potency,[2],inactive
same,outcome,[9],inactive
same,Potency,[4],inactive
same,Potency,[7],inactive
same,outcome,[5],inactive
same,Potency,[6],inactive
Clc1ccc2nsnc2c1NC1=NCCN1,outcome,[5],inactive
Cc1ccc(-c2cc(C(F)(F)F)nn2-c2ccc(S(N)(=O)=O)cc2)cc1,outcome,[9],inactive
O=C1Cc2cc(CCN3CCN(c4nsc5ccccc45)CC3)c(Cl)cc2N1,Potency,[6],inactive
O=c1c(O)c(-c2ccc(O)c(O)c2)oc2cc(O)cc(O)c12,outcome,[5],inactive
COc1ccc(CCN(C)CCCC(C#N)(c2ccc(OC)c(OC)c2)C(C)C)cc1OC (stereo unspecified),Potency,[4],inactive
same,outcome,[7],inactive
same,outcome,[5],inactive
same,Potency,[6],inactive
COC(=O)Nc1nc2ccc(C(=O)c3cccs3)cc2[nH]1,Potency,[3],inactive
same,Potency,[4],inactive
same,Potency,[6],inactive
Clc1ccc(C(c2ccccc2Cl)C(Cl)Cl)cc1 (stereo unspecified),Potency,[2],inactive
same,Potency,[3],inactive
same,Potency,[4],inactive
same,outcome,[5],inactive
CC(C(=O)O)c1cccc(C(=O)c2ccccc2)c1 (stereo unspecified),Potency,[8],23.9 µM (active)
same,Potency,[3],inactive
same,Potency,[4],inactive
same,Potency,[7],inactive
same,outcome,[5],inactive
same,Potency,[6],inactive
O=c1[nH]cc(F)c(=O)[nH]1,Potency,[4],inactive
same,Potency,[7],inactive
same,outcome,[5],inactive
same,Potency,[6],inactive
CN1C2CCC1CC(OC(=O)C(CO)c1ccccc1)C2 (stereo unspecified),Potency,[2],inactive
same,Potency,[8],inactive
same,Potency,[4],inactive
same,outcome,[5],inactive
same,Potency,[6],inactive
COc1cc2nc(N(C)CCCNC(=O)C3CCCO3)nc(N)c2cc1OC (stereo unspecified),outcome,[5],inactive
same,Potency,[6],inactive
CN(C)C(=O)C(CCN1CCC(O)(c2ccc(Cl)cc2)CC1)(c1ccccc1)c1ccccc1,Potency,[4],inactive
O=C(CCCN1CCC(O)(c2ccc(Cl)cc2)CC1)c1ccc(F)cc1,Potency,[4],inactive
same,Potency,[7],inactive
same,outcome,[5],inactive
CCN1CCCC1CNC(=O)c1cc(S(=O)(=O)CC)c(N)cc1OC (stereo unspecified),outcome,[5],inactive
same,Potency,[6],inactive
CC(COc1ccccc1)N(CCCl)Cc1ccccc1 (stereo unspecified),Potency,[3],inactive
same,Potency,[4],inactive
same,Potency,[7],inactive
same,outcome,[5],inactive
same,Potency,[6],inactive
CCc1cccc2c3c([nH]c12)C(CC)(CC(=O)O)OCC3 (stereo unspecified),Potency,[2],inactive
same,Potency,[4],inactive
same,outcome,[5],inactive
CC(C)NCC(O)c1ccc(O)c(O)c1 (stereo unspecified),Potency,[4],inactive
same,Potency,[7],inactive
same,outcome,[5],inactive
CS(=O)(=O)Nc1ccc([N+](=O)[O-])cc1Oc1ccccc1,Potency,[2],inactive
same,Potency,[3],inactive
same,Potency,[4],inactive
same,outcome,[5],inactive
Cc1cn([C@H]2C[C@H](N=[N+]=[N-])[C@@H](CO)O2)c(=O)[nH]c1=O,outcome,[5],inactive
same,Potency,[6],inactive
CN1CCN(C2=Nc3cc(Cl)ccc3Nc3ccccc32)CC1,Potency,[4],inactive
same,outcome,[5],inactive

# Source: PubChem BioAssay (NCATS)
